Values joined by “and” are separate entries in the source; they are usually repeats but may differ in a detail not shown here. Equal entries are not always repeated. Screen size: about 360,000 compounds; about 7,300 (2%) were called active. This is one part of a sample in which actives are shown more often than they occur. Unmarked numbers belong to inactive results. Rule as the data show it: active = inhibition above about 50%; inactive = the rest.
test: inhibitors of TWEAK-Fn14 signaling, primary screen, luciferase reporter cells, uHTS (AID 1159606); conditions: TWEAK-stimulated Fn14 reporter cells, luciferase luminescence, 8 h; at 10 µM; hits give high values

Compound	inhibition
C[C@@H]1CN([C@@H](C)CO)C(=O)CCCn2nncc2CO[C@H]1CN(C)C(=O)Nc1ccc(C(F)(F)F)cc1	106% (active)
CCC(NC(=O)c1ccccc1NC(=O)c1ccccc1)C(=O)NNC(=O)CSc1nc2ccccc2o1 (stereo not given)	-0.91%
O=C(O)c1ccc2c(c1)C(=O)N(c1ccc(/C=C/C(=O)c3ccccc3)cc1)C2=O	75.5% (active)
CCOC(=O)C1=C(CSc2nccn2C)NC(=O)NC1c1ccc(OC)cc1 (stereo not given)	-0.26%
O=C(Nc1sc2c(c1-c1nc3ccccc3[nH]1)CCCC2)C1CC1	-8.49%
N#CC1=C(N)OC2=C(C(=O)CCC2)C1C1CC=CCC1 (stereo not given)	24.8%
COc1ccc(NC(=O)C2Cc3c(-c4ccc5c(c4)OCO5)ccnc3O2)cn1 (stereo not given)	14.2%
CCN(CCCNC(=O)c1ccc2c(c1)NC(=O)CN2C)c1cccc(C)c1	82.5% (active)
CCCCCCN1C[C@@H](O)[C@H](n2cc(COC(=O)c3ccccc3)nn2)C[C@@H]1c1ccc(Cl)cc1	11.1%
O=C(/C=C/c1cn(-c2ccccc2)nc1-c1ccc2c(c1)OCCO2)NCCCN1CCOCC1	-1.36%
Brc1ccc(-c2noc(-c3ccccc3)n2)o1	-28%
O=C(OCc1nnc(-c2ccccc2)o1)c1cc(=O)[nH]c2ccccc12	-0.55%
COC1=CC(=O)OC(C)(c2ccccc2)C1 (stereo not given)	20.1%
C=C(C)C(=O)O[C@H]1C/C(C)=C\C(=O)/C=C(\C)[C@H](O)[C@@H]2OC(=O)C(=C)[C@@H]21	68.2% (active)
C=CC1=C(C(=O)O)N2C(=O)[C@@H](NC(=O)/C(=N/OCC(=O)O)c3csc(N)n3)[C@H]2SC1	75.2% (active)
O=c1c2ccccc2ncn1/N=C/c1ccccc1	62.7% (active)
O=c1c2cc(Br)ccc2nc(-c2cccc(Cl)c2)n1O	12.1%
CN(C)S(=O)(=O)c1ccc(N2CCCC2)c(C(=O)NCc2ccccc2)c1	63.4% (active)
O=C(CCc1ccccc1)Nc1nn[nH]n1	-6.61%
O=C(NC1=CC(=O)c2ccccc2C1=O)c1ccccc1	67.5% (active)
CCCN(CC(=O)Nc1ccc(OC)c(OC)c1)CC(=O)Nc1ccc(F)c(F)c1F	-5.89%
CCOC(=O)C(=O)C1C(=O)Nc2ccccc21 (stereo not given)	6.46%
CC(OC(=O)/C=C/c1ccccc1)C(=O)NC1CCCCC1C (stereo not given)	-1.03%

Compound	inhibition
C[C@@H]1CN([C@@H](C)CO)C(=O)c2cc(NS(C)(=O)=O)ccc2O[C@@H](C)CCCCO[C@H]1CN(C)C(=O)Nc1ccc2c(c1)OCO2	-5.22%
O=C(Nc1ccc2c(c1)OCCO2)C1CCCN(c2ncccn2)C1 (stereo not given)	67.2% (active)
O=C1C2CCCN2C(=O)N1CCCCN1CCN(c2cccc(C(F)(F)F)c2)CC1 (stereo not given)	-4.34%
CC1(C)CCSC(/C=C/c2ccccc2)=N1	71.7% (active)
C=CCSc1nc2c(c(=O)[nH]1)C(C(C)C)C(C#N)=C(N)O2 (stereo not given)	-24.9%
Oc1c(CN2CCCC2)cc(COCc2ccccc2)c2cccnc12	9.88%
COC(=O)c1ccc2nc(-c3ccc(F)cc3)c(Cc3ccc(C)cc3)n2c1	-0.5%
COc1ccc(C2(C)NC(=O)N(CC(=O)c3ccc4c(c3)OCO4)C2=O)cc1 (stereo not given)	-0.46%
COc1ccccc1C(=O)NC(=S)Nc1ccc(N2CCOCC2)cc1	-34.2%
COc1ccc(-n2ncc3c(N4CCc5ccccc54)ncnc32)cc1	-15.6%
O=C(CCl)Nc1ccc(Sc2ccc(NC(=O)CCl)cc2)cc1	-24.1%
COc1ccc(CCNC(=O)COC(=O)Cc2cc(OC)c(OC)c(OC)c2)cc1	-9.86%
CCCCN1C(=O)c2ccc(C(=O)Nc3ccc(S(=O)(=O)N(C)C)cc3)cc2C1=O	33.8%
CC1(C)SC2C(NC(=O)COc3ccccc3)C(=O)N2C1C(=O)O (stereo not given)	1.61% and -29.2%
O=C(O)CSCc1ccc(C(=O)O)o1	-3.63%
NC(=O)COC(=O)c1sc2cc(F)ccc2c1Cl	-16.4%
COc1ccc(CNC(=O)CN2C(=O)c3ccccc3S2(=O)=O)cc1	8.55%
COc1cccc(/C=N/Nc2cc(C)nc(-c3ccccc3O)n2)c1O	59% (active)
CCCCn1c(O)c(N=NC(=O)Cn2c(C(F)(F)F)nc3ccccc32)c2ccccc21	-12.1%
O=C1Nc2ccccc2NC(c2ccc3c(c2)OCO3)=C1N(Cc1ccc(F)cc1)C(=O)c1ccco1	9.28%
CCOc1ccc(S(=O)(=O)Nc2cccc(C(=O)NCC3(N4CCCCC4)CCCCC3)c2)cc1	-1.13%
S=C(Nc1cccnc1)Nc1ccccn1	-12.4%
COc1ccc(C(=O)NC(C)c2nccs2)cc1OC1CCN(C(C)C)CC1 (stereo not given)	-14.2%

Compound	inhibition
Cc1ccc(-c2noc(CCC(=O)Nc3ccccc3N3CCN(C)CC3)n2)cc1	12.3%
Cc1cn(C2C=CC(CO)O2)c(=O)[nH]c1=O (stereo not given)	-1%
CC(C)NC(=O)c1ccccc1S(=O)c1ccccc1C#N (stereo not given)	3.58%
O=C(CSc1nnc(-c2ccco2)o1)NCC(=O)c1ccccc1	7.83%
CCOC(=O)c1c(NC(=O)CSc2nccc(=O)[nH]2)sc(C)c1C	-3.68%
Clc1ccc2nc(-c3ccccc3)nc(C(Cl)Cl)c2c1	54.4% (active)
CN(C)c1nc(=Nc2cccc(Cl)c2)ss1	5.73%
CCOC(=O)c1c(-c2ccccc2)csc1NC(=S)NC(=O)c1ccccc1	57.9% (active)
CCN1CCN(c2sc(S(C)(=O)=O)nc2S(=O)(=O)c2ccc(Cl)cc2)CC1	31.6%
CCCCn1c(N)c(N(Cc2ccccc2OC)C(=O)COc2cc(C)ccc2Cl)c(=O)[nH]c1=O	-6.52%
CCN1CCN(C(=O)C2(NC(=O)Nc3cccc(F)c3)CCCCC2)CC1	6.11%
COc1ccc(N2CCN(C(=O)C3CCN(S(=O)(=O)c4ccc(C)cc4)CC3)CC2)cc1	-13.2%
Cc1nn(-c2ccccc2)c(C)c1NC(=O)COC(=O)c1cc(Cl)ccc1O	1.71%
CCCCC(CC)C(=O)Nc1ccc(Cl)cn1 (stereo not given)	-8.67%
CC1(C)OC(=O)C2=C(C[C@@H](C3CC3)O[C@H]2c2ccc(Cl)cc2)O1	7.97%
CCN(CC)CCNC(=O)c1ccc(NS(=O)(=O)c2ccc3c(c2)OCCO3)cc1	2.79%
CC(=O)c1ccc(NC(=O)c2ccc3c(Cl)c4c(nc3c2)CCCC4)cc1	40.1%
CCCCNc1c(-c2ccc(OC)c(Sc3ccc(OC)cc3)c2)nc2ccc(Cl)cn12	5.14%
COc1ccc(N/C=C(\C2OC(=O)c3ccccc32)[N+](=O)[O-])cc1 (stereo not given)	9.49%
CCOC(=O)c1c(-c2ccc(C)cc2)csc1/N=C(\C)C1=C(O)c2ccccc2C1=O	66.2% (active)
CNS(=O)(=O)c1ccc(NC(=O)C2CC(=O)N(c3ccc(Cl)cc3)C2)cc1 (stereo not given)	14.4%
Cc1ccc(-n2cc3ccc([N+](=O)[O-])cc3n2)cc1	39.8%
CC1(C)O[C@@H]2CC3C4C[C@H](F)C5=CC(=O)C=CC5(C)C4C(O)CC3(C)[C@]2(C(=O)CO)O1 (stereo not given in full)	-4.61%

Compound	inhibition
C(=C\c1ccccc1)/CSc1nnc(-c2cccnc2)n1Cc1ccco1	-6.4%
CNC(=O)c1ccsc1NC(=O)c1ccc(S(=O)(=O)N2CCc3ccccc32)cc1	54.5% (active)
O=C(COC(=O)c1ccco1)Nc1ccc(Cl)cn1	-3.57%
CCOC(=O)Cc1csc(NC(=O)CN(C)S(=O)(=O)c2ccc3c(c2)CCC(=O)N3)n1	1.66%
CC(C)(C)C1CCC(=O)N2CCC[C@]2(c2ccccc2)C1 (stereo not given in full)	-2.82%
S=c1[nH]nc2c3c4c(sc3ncn12)CCCC4	3.72%
Cc1cc(C)c(S(=O)(=O)NN=C2c3ccccc3[C@H]3Cc4csc[n+]4[C@@H]23)c(C)c1	13.8%
O=C(Nc1nccs1)C1CCN(S(=O)(=O)c2ccc(Cl)c(C(F)(F)F)c2)CC1	73.5% (active)
O=C1CCCCN1CCCC(=O)N1CCCC(Nc2ccc(F)cc2)C1 (stereo not given)	10.3%
Cc1cccc(NC(=S)NCCc2ccc(Cl)cc2)c1C	72% (active)
CCc1nc2ccc(C(=O)Nc3cc(-c4ccccc4)ccc3OC)cn2c1N(CC)CC(=O)N(C)C	9.07%
CCCCN(C(C)=O)c1ccc2c(c1)C1CC2CCN1Cc1ccccc1 (stereo not given)	-18%
Cc1ccccc1S(=O)(=O)N1[C@@H](c2cccc(Cl)c2)C(C(=O)OC(C)(C)C)=CC[C@H]1c1ccc(Cl)cc1	-24.3%
Cc1nc(N2CCN(c3ccccn3)CC2)c2c(C)c(C(=O)Nc3ccc(F)cc3)sc2n1	18.8%
COc1ccc(Cl)cc1C=CC=NNC(=O)c1ccncc1	-16.2%
Cn1nnc2cc(C(=O)NCCC3=CCCCC3)ccc21	51.2% (active)
CC(Oc1ccc2c(-c3ccccc3)cc(=O)oc2c1)C(=O)NC(Cc1c[nH]c2ccccc12)C(=O)O (stereo not given)	-2.3%
CCN1C(=O)N[C@@H](c2ccccc2)[C@H](C(C)=O)[C@H]1C	-0.1%
Cc1oc2cc([N+](=O)[O-])c(O)c([N+](=O)[O-])c2c1C(=O)c1ccc(Br)cc1	20%
CCOc1ccc(Br)cc1S(=O)(=O)N1CCC(C(=O)O)CC1	0.18%
Cc1ccccc1NC(=O)NC1(C(=O)N2CCCC2)CCCCC1	-3.42%
